# The whole screen tested about 310,000 compounds, of which about 1,000 (0.32%) were called active. A selection follows. Results with a measured potency or affinity are listed apart. Unmarked numbers belong to inactive results. The rule behind the calls is not given here.
# Experiment: PhoP regulon inhibitors, Salmonella typhi PhoP promoter GFP reporter, confirmatory (AID 1850);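 note: 0% = induced wells with vehicle and 100% = uninduced wells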
# Settings: fluorescence, 4 h, at 50 µM, stronger effect = higher value
row,SMILES,inhibition [%]
1,CC(=O)Nc1cccc(C(=O)Nc2cccnc2)c1,5.55
2,Nc1cn(C2OC(CO)C(O)C2O)c(=O)[nH]c1=O (configuration not stated),5.11
3,CC(=O)OCC1OC(n2cc(F)c(=O)[nH]c2=O)C(OC(C)=O)C1OC(C)=O (configuration not stated),-1.38
4,COc1ccccc1N1CCN(c2ccc(Cl)nn2)CC1,8.78
5,Cc1ccc(C(=O)N/C(=C\c2ccccc2)C(=O)NCCCn2ccnc2)cc1,-1.23
6,NC1=NC[C@H](Cc2ccc(O)cc2)N1CCc1cccc(F)c1,-13.5
7,NC1=NC[C@@H](Cc2ccc(O)cc2)N1CCC12CC3CC(CC(C3)C1)C2,-4.88
8,NC1=NC[C@@H](Cc2ccc(O)cc2)N1CCc1cccc2ccccc12,-7.1
9,NCCCC[C@H]1CN=C(N)N1CCC12CC3CC(CC(C3)C1)C2,27.2
10,COc1ccccc1N1CCN(C(=O)Cn2nc(C(F)(F)F)c3c2CCC3)CC1,-10.5
11,COc1cccc(C(=O)Nc2ccc(NC(=O)Cc3ccccc3)cc2)c1,-3.24
12,CC(NCc1ccncc1)C12CC3CC(CC(C3)C1)C2 (configuration not stated),2.47
13,CC(CC12CC3CC(CC(C3)C1)C2)NCc1ccccc1O (configuration not stated),0.38
14,NS(=O)(=O)c1cccc(NC(=O)CC23CC4CC(C2)CC(CC(=O)Nc2cccc(S(N)(=O)=O)c2)(C4)C3)c1,4.03
15,c1ccc(CN2CCC(Nc3ncnc4sccc34)CC2)cc1,-4.42
16,c1ccc(-c2nc(NC3CCCC3)c3ccccc3n2)cc1,3.11
17,c1ccc(CN2CCC(Nc3nc(-c4cccnc4)nc4ccccc34)CC2)cc1,1.57
18,c1ccc(CNc2nc(-c3cccs3)nc3ccccc23)cc1,-0.13
19,O=C1N(CN2CCC3(CC2)OCCO3)c2ccccc2C12OCCCO2,1.71
20,Cc1ccc(NC(=O)N2CCN(c3ncccc3C(F)(F)F)CC2)cc1,1.6
21,C=CCNC(=O)C1CC(=O)N(c2ccc(OCc3ccccc3Cl)cc2)C1 (configuration not stated),0.85
22,COc1ccc(C2NC(=O)Cc3cc(OC)c(OC)cc32)cc1OC (configuration not stated),-3.77
23,Nc1ccc(C(=O)OCc2nc3c(ccc4ccccc43)[nH]2)cc1,0.78
24,CN(C)CCNc1oc(COc2ccc(Cl)cc2)nc1C#N,8.61
25,Cc1cccc(OCc2nc(C#N)c(NCCN(C)C)o2)c1,-1.98

row,SMILES,inhibition [%]
1,Cc1ccc(S(=O)(=O)N2CCCC(C(=O)NCCc3ccc(S(N)(=O)=O)cc3)C2)cc1 (configuration not stated),-14.1
2,COc1ccc(-c2cc(C(=O)N(C)Cc3ccccc3F)c3ccccc3n2)cc1OC,-13.2
3,CCCn1nnc(NC(=S)NC(=O)/C=C/c2ccco2)n1,-16
4,Cc1nn(-c2nc3ccccc3[nH]2)c(=O)c2ccccc12,-19.2
5,CC1=NN(c2nc3ccccc3[nH]2)C(=O)/C1=C/N(C)C,-13.6
6,CN1CC(C(=O)c2ccc(F)cc2)C(c2c(F)cccc2Cl)C1 (configuration not stated),7.43
7,CCOC(=O)c1ccccc1NC(=O)CSc1nnc(C(C)C)n1CC,1.44
8,CC(C)C[C@H](NC(=O)NCc1ccccc1Cl)C(=O)O,2.59
9,Cc1ccc2c(c1)c1c(n2CC(O)CNC2CCCC2)CCCC1 (configuration not stated),14.4
10,Cc1ccc2c(c1)c1c(n2CC(O)CNC(CO)(CO)CO)CCCC1 (configuration not stated),-13.1
11,Cc1ccc2c(c1)c1c(n2CC(O)CN2CCCCCC2)CCCC1 (configuration not stated),-2.65
12,Cc1ccc2c(c1)c1c(n2CC(O)CN2CCOCC2)CCCC1 (configuration not stated),5.45
13,Cc1cc(C(=O)COC(=O)c2ccc(N)cc2)c(C)n1-c1c(C)n(C)n(-c2ccccc2)c1=O,-9.39
14,CSc1nc(N2CCOCC2)cc(N2CCOCC2)n1,2.38
15,COc1ccc(Br)c(C(=O)NC2CCCC2)c1,2.12
16,CCC(CC)C(=O)NCc1ccc(OC)cc1,22.8
17,O=C1CN(C(=O)/C=C/c2cccc(Cl)c2)c2ccccc2N1,8.09
18,O=C(CS(=O)(=O)c1ccc(F)cc1)NCc1ccccc1,-1.23
19,Cc1ccc(-c2nn(-c3ccccc3)cc2CSC(=N)N)cc1,17.4
20,OCc1cn(-c2ccccc2)nc1-c1ccc(-c2nn(-c3ccccc3)cc2CO)cc1,-10.8
21,CNC(=O)NC(=O)COC(=O)c1ccccc1OCc1ccccc1,0.41
22,CC(=O)N1CCC(=NNc2ccnc3cc(Cl)ccc23)CC1,0.99
23,C/C(=N\Nc1cccc2cccnc12)c1ccc(N)cc1,10.3
24,CCOC(=O)N1CCN(c2ccnc3cc(Cl)ccc23)CC1,-0.34
25,Oc1ccc(/C=N/Nc2ccnc3cc(Cl)ccc23)c(O)c1,-3.01

row,SMILES,inhibition [%]
1,C/C(=N/Nc1ccnc2cc(Cl)ccc12)c1ccc(O)cc1,-22.6
2,Oc1ccc(Nc2ccnc3cc(Cl)ccc23)cc1,-4.09
3,Cc1noc(C)c1C(=O)NCCC1=CCCCC1,1.2
4,Cn1nnnc1SCCNC(=O)C1CCC(=O)N(Cc2ccc(Cl)cc2)C1 (configuration not stated),-10.8
5,COc1ccc(NC(=O)C2CC(c3ccc(Cl)cc3)=NO2)cc1 (configuration not stated),7.66
6,Cc1ccc(OCC(O)CNC(C)c2ccccc2)cc1C (configuration not stated),-6.36
7,CC(NCC(O)COCc1ccc(Cl)cc1)c1ccccc1 (configuration not stated),-6.47
8,NCC(O)COCCC12CC3CC(CC(C3)C1)C2 (configuration not stated),-0.98
9,CC(C)c1ccc(OCC(O)CNC(C)c2ccccc2)cc1 (configuration not stated),1.07
10,COc1cccc(OCC(O)CNC(C)c2ccccc2)c1 (configuration not stated),6.91
11,COc1ccc(OCC(O)CNC(C)c2ccccc2)cc1 (configuration not stated),1.46
12,O=C(CCC1CCCN(C(=O)c2cccc(F)c2)C1)N1CCN(c2ccccn2)CC1 (configuration not stated),-7.6
13,O=C(CCNS(=O)(=O)c1ccccc1)OCC(=O)c1ccc(Br)cc1,-3.69
14,COc1ccc(C2N(c3ccccc3)CCN2c2ccccc2)cc1O,-8.63
15,COc1ccccc1Cn1c(CCCO)nc2ccccc21,1.55
16,Oc1ccc(Cl)cc1CNn1cnnc1,9.93
17,Oc1ccc(Cl)cc1CNCc1ccc(Cl)cc1,12.4
18,CCOc1ccc(S(=O)(=O)NC(C)C(=O)NCc2ccccn2)cc1 (configuration not stated),-3.4
19,OC(CN1CC=C(/C=C/c2ccc(Br)cc2)CC1)c1ccccc1 (configuration not stated),-9.93
20,COc1ccc(/C=C/C2=CCN(C)CC2)cc1,17.2
21,CCOc1ccc(S(=O)(=O)N2CCN(C(=O)c3ccncc3)CC2)cc1,-2.75
22,CC1CN(C(=O)CCC(=O)NCc2ccccc2)c2ccccc2S1 (configuration not stated),6.38
23,OC(CNCC1CCCO1)Cn1c2ccc(Br)cc2c2cc(Br)ccc21 (configuration not stated),-0.49
24,OC(CNCC1CCCO1)Cn1c2ccccc2c2ccccc21 (configuration not stated),14.3
25,NC(=O)Cn1c(=O)n(CC(=O)N2CCCCC2)c(=O)c2sccc21,2.84

row,SMILES,inhibition [%]
1,COc1ccc2[nH]c(C)c(CCNC(=S)Nc3ccccc3OC)c2c1,-5.5
2,COc1ccc2[nH]c(C)c(CCNCc3cc(OC)c(OC)c(OC)c3)c2c1,7.48
3,COc1ccc(CNCCc2c(C)[nH]c3ccc(OC(F)(F)F)cc23)c(OC)c1,-3.23
4,Cc1[nH]c2ccc(OC(F)(F)F)cc2c1CCNCc1cccc([N+](=O)[O-])c1,6.4
5,O=C(CN1CCC(C(O)(c2ccccc2)c2ccccc2)CC1)Nc1cc(Cl)ccc1Cl,-20
6,COc1ccccc1C(=O)NC(=O)Nc1nc(-c2ccccc2)cc(C(F)(F)F)n1,2.17
7,COc1cc(/C=C/C(=O)O)ccc1O,10.8
8,C/C=C/c1ccc(O)c(OC)c1,1.57
9,C/C(=N\Nc1nc(C)cc(-c2ccccc2)n1)c1ccc(O)cc1,-2.43
10,Cc1cccc(C)c1NC(=O)CN(C)C(=O)c1ccc2nc[nH]c2c1,1.29
11,Cc1ccc(C(=O)NCC(C)NC(=O)c2ccc(C)c([N+](=O)[O-])c2)cc1[N+](=O)[O-] (configuration not stated),-3.75
12,CCOC(=O)c1ccc(-c2ccc(C3Nc4ccccc4C(=O)N3O)o2)cc1 (configuration not stated),-7.99
13,O=C1c2ccccc2NC(c2ccc(-c3cccc([N+](=O)[O-])c3)o2)N1O (configuration not stated),-4.04
14,CCN1CCN(c2ccc(S(=O)(=O)N3CCCCC3)cc2NC(=O)c2ccccc2)CC1,-7.27
15,CSC(=NS(=O)(=O)c1ccc(C)cc1)SC,2.62
16,CCC(C)(C)NC(=O)CN(CC1CCCO1)C(=O)CCC(=O)Nc1nccs1 (configuration not stated),1.73
17,CCOC(=O)C1CCN(c2cc3c(cc2NC(=O)c2ccccc2F)n(C)c(=O)n3C)CC1,-6.44
18,CC1CCc2cc(F)cc3c(O)c(C(=O)NCCN(C)C)c(=O)n1c23 (configuration not stated),-11.2
19,O=C(O)c1cn(-c2ccc(F)c(F)c2)c2c(F)c(F)c(F)c(F)c2c1=O,-8.9
20,CCN(CC)CCCNC(=O)c1c(O)c2cc(F)cc3c2n(c1=O)C(C)CC3 (configuration not stated),-12.5
21,CCOC(=O)c1cn(CC2CC2)c2cc(F)c(F)cc2c1=O,-1.36
22,C[n+]1ccccc1/C=C/c1ccc(F)c(F)c1,-2.41

# From PubChem BioAssay AID1850 (Southern Research Specialized Biocontainment Screening …, 2009)
